# From PubChem BioAssay
# Hits are enriched below; roughly 2.1% of the tested compounds scored in any of these assays.
# aDG glyco act: activators of alpha-DG glycosylation, primary screen, uHTS, Pro5-aDG cells, AlphaScreen | actives 0.22% (n = 360,000) | AID 624168, 2012 | alpha-DG glycosylation AlphaScreen (IIH6); 0% Pro5, 100% B10-LARGE cell signal | activation, % at 10 µM;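 active = activation of at least 8% versus controls, or a plate z-score of at least 8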;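 note: Pro5 are CHO cells carrying HIG-tagged alpha-DG that lacks glycosylation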
# Gli-Sufu antag: Gli-Sufu pathway antagonists, primary screen, luciferase luminescence, Sufu-KO-LIGHT cells, uHTS. Sufu-KO-LIGHT fibroblasts, Gli luciferase reporter luminescence. actives 0.74% (n = 340,000). inhibition, % at 5 µM;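 active = inhibition above about 55%, limit read from the data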
# Env fusion inh: inhibitors of HIV-1 Env-driven cell-cell fusion, primary screen, HeLa-JRFL effector, CEM21 target cells, luciferase; inhibition, % at 12.3 µM; actives 1.1% (n = 360,000);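 active = mean replicate inhibition score of at least 50 and every replicate individually at or above 50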
# GalR3 antagonist: GalR3 antagonists in HEK293 cells, primary screen, cell-based, fluorescence readout; AID 651719, 2012; HEK293 GalR3-CNG cAMP membrane potential fluorescence; galR3 body fused to GalR1 C-terminus; actives 0.44% (n = 360,000); Galanin receptor type 3 (Homo sapiens), O60755; inhibition, % at 3 µM;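 active = inhibition above the screen-wide average plus 3 SD, cut at about 13% in these data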;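 note: forskolin and galanin both at EC90 stimulate the cells; cAMP rise reported by CNG channel membrane potential dye signal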
# COUP-TFII inh: NR2F2 transcriptional activity inhibitors, primary screen, cell-based, luciferase reporter, HEK293T, luminescence. COUP transcription factor 2 (Homo sapiens), P24468. HEK293T NGFI-A luciferase reporter. inhibition, % at 8.6 µM. actives 0.7% (n = 370,000);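 active = inhibition above a per-plate cutoff, mean inhibition of test wells between control levels plus 3 SD, cut at about 38% in these data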;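 note: cells cotransfected with COUP-TFII expression vector driving the NGFI-A reporter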
# Target sequence (P24468 whole entry, looked up): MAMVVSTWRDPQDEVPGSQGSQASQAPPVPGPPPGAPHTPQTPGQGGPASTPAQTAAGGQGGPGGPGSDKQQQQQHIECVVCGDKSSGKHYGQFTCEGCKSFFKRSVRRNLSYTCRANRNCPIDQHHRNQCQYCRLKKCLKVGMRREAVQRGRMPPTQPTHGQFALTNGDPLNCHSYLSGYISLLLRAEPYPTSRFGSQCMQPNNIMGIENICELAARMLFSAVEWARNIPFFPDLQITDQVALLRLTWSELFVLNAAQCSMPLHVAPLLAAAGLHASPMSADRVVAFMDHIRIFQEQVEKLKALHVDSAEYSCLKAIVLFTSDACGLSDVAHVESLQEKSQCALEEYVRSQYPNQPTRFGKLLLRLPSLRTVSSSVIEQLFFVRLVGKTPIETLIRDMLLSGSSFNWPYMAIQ
# A number is an active result; 0 = inactive; - = no result shown; [ ] = remark or other dose.
SMILES,aDG glyco act,Gli-Sufu antag,Env fusion inh,GalR3 antagonist,COUP-TFII inh
CCOc1ccc(C2CC(c3ccccc3C)n3nc(N)nc3N2)cc1 (stereo not given),0,0,65,0,0
O=C(O)c1ccc2cccnc2c1O,0,0,0,0,0
C#CCN(C[C@@H]1[C@@H](OC(=O)NCc2ccccc2F)[C@@H](OC(=O)NCc2ccccc2F)Cn2c(=O)n(CCCCCC)c(=O)n21)S(=O)(=O)c1ccc(C)cc1,0,-,0,0,0
CCN(C[C@H]1N[C@@](C)(C(=O)OC)[C@H]2C(=O)N(Cc3ccccc3)C(=O)[C@@H]12)C(=O)c1ccc(C(C)(C)C)cc1,0,0,69,0,0
O=S(=O)(c1ccccc1)[C@@]1(c2ccccc2)C[C@@H]2ON=C(c3cccc(Br)c3)[C@@H]2C1,0,0,79.1,0,0
O=[N+]([O-])c1cc(Cl)cc(/C=N\Nc2ccccn2)c1O,0,56.8,-,0,0
C[C@H](CO)N1C[C@H](C)[C@H](CN(C)Cc2ccccc2)OCCCC[C@H](C)Oc2ccc(NC(=O)Nc3cccc4ccccc34)cc2C1=O,-,-,113.8[16.7 µM],-,-
CC(C)NC(=O)N(C)C[C@H]1Oc2ccc(NS(=O)(=O)c3cccs3)cc2C(=O)N([C@@H](C)CO)C[C@@H]1C,-,-,0,-,-
Cc1ccc(S(=O)(=O)N(C)C)cc1NC(=O)C(C)N(C)CCOc1ccc(Cl)cc1 (stereo not given),0,0,69.2,0,0
COc1ccc(OCC(=O)NCC(c2cccs2)N2CCOCC2)cc1 (stereo not given),0,0,0,0,0
O=S(=O)(c1cccc(-c2nnc(-c3ccc(Br)cc3)o2)c1)N1CCCCCC1,0,0,60,0,0
CC(C)NC(=O)N[C@@H]1CC[C@@H](CC(=O)NCCN2CCCC2)O[C@@H]1CO,-,-,0,-,-
COCCCNC(=S)N1CCN(c2nc(-c3ccc(F)cc3)cs2)CC1,0,0,107.7,0,0
C[C@H](CO)N1C[C@H](C)[C@H](CN(C)Cc2ccc3c(c2)OCO3)Oc2c(NC(=O)C3CCOCC3)cccc2C1=O,-,-,0,-,-
Cc1ccc(S(=O)(=O)Nc2ccc3c(c2)C(=O)N([C@H](C)CO)C[C@H](C)[C@H](CN(C)C(=O)Nc2c(C)noc2C)OCCCC[C@@H](C)O3)cc1,-,-,0,-,-
C/C=C/c1ccc(OCCOc2cc(C=O)ccc2OC)c(OC)c1,0,0,-,0,0
C[C@H]1CN([C@@H](C)CO)C(=O)c2cc(C#CC3CC3)cnc2O[C@@H]1CN(C)C(=O)C1CCCCC1,-,-,0,-,-
CC(C)(C)NC(=O)C(c1cccs1)N(Cc1ccco1)C(=O)c1csnn1 (stereo not given),0,0,0,0,0
C[C@@H]1CN([C@H](C)CO)C(=O)c2cccc(NC(=O)c3cnccn3)c2O[C@H]1CN(C)Cc1ccccc1,-,-,64.2[16.7 µM],-,-
CC(=O)c1ccc(N2CCN(C(=O)c3cc4c(-c5ccccc5F)nn(C)c4s3)CC2)cc1,0,0,65.6,-,0
CCN(CC(O)CON=C1c2ccccc2-c2ccccc21)S(=O)(=O)c1ccc(Cl)cc1 (stereo not given),0,0,76.8,0,0
CCc1nc2ccc(C(=O)NCCN3CCNC3=O)cn2c1N(CC)Cc1cccc(Br)c1,0,-,72.0,0,0
O=C(Nc1ccc(Cl)cn1)C1CCCN1S(=O)(=O)c1cccc2ccccc12 (stereo not given),0,0,70.2,0,0
O=C(Cn1cc(C(=O)C(F)(F)F)c2ccccc21)Nc1ccccc1F,0,0,0,0,0
CN1CCN(C(=O)C[C@@H]2CC[C@H]3[C@@H](COC[C@@H](O)CN3S(=O)(=O)c3cccc(F)c3)O2)CC1,-,-,0,-,-
SMILES,aDG glyco act,Gli-Sufu antag,Env fusion inh,GalR3 antagonist,COUP-TFII inh
CCCCCc1c(-c2ccc(OC)cc2)ncn1CCc1ccccc1OC,0,-,62,0,0
Cc1cccc(NC(=O)C2CCN(S(=O)(=O)c3ccc4c(c3)NC(=O)CO4)CC2)c1,0,0,0,0,0
O=C(C[C@H]1C=C[C@H](NC(=O)Nc2ccccc2F)[C@@H](CO)O1)NCc1ccc(-c2ccccc2)cc1,0,-,0,0,0
CS(=O)(=O)N(CC(O)CON=C1c2ccccc2-c2ccccc21)c1ccc(F)cc1 (stereo not given),0,0,-,0,0
COCCN(Cc1cc2cc(C)ccc2n2nnnc12)C(=S)Nc1ccc(C)cc1,0,0,0,0,0
C[C@@H]1CCCCO[C@H](CN(C)C(=O)Nc2ccc(C(F)(F)F)cc2)[C@H](C)CN([C@@H](C)CO)C(=O)c2cc(NC(=O)c3ccccc3)ccc2O1,-,-,72.8[16.7 µM],-,-
COC(=O)c1c(NC(=O)CN2CCC3(O)CCCCC3C2c2cc(OC)ccc2OC)sc(C)c1C (stereo not given),0,0,90.6,0,0
Cc1noc(C)c1S(=O)(=O)Nc1ccc2c(c1)C(=O)N([C@@H](C)CO)C[C@H](C)[C@H](CN(C)C)OCCCC[C@@H](C)O2,-,-,0,-,-
C[C@H](CO)N1C[C@H](C)[C@@H](CN(C)C(=O)c2ccncc2)Oc2ncc(C#CC3CCCC3)cc2C1=O,-,-,0,-,-
C[C@H]1CN([C@@H](C)CO)C(=O)c2cccc(NC(=O)Nc3ccc4c(c3)OCO4)c2O[C@H]1CN(C)C(=O)Nc1ccc2c(c1)OCO2,-,-,0,-,-
CN1C2CCC1/C(=C\c1ccc(F)cc1)C(=O)/C2=C/c1ccc(F)cc1,0,0,0,0,0
CC[C@H]1C(c2ccc(F)cc2)=NN(c2ccccc2)[C@@H]1CO,0,0,59.8,0,0
Cn1c(=O)c2c(nc(Oc3ccc4ccccc4c3)n2C)n(C)c1=O,0,0,102.5,0,0
Cc1cccc(N(CC(O)CON=C2c3ccccc3-c3ccccc32)S(C)(=O)=O)c1 (stereo not given),0,0,64.7,0,0
C=CCn1c(=N)n(CC(=O)OC)c2ccccc21,0,0,-,0,0
COC(=O)C1(C)CN(S(=O)(=O)c2ccc(C)cc2)c2cc(OC)ccc2C1=O (stereo not given),0,0,0,0,0
CCOc1ccc(C(C)=O)cc1COC(=O)c1ccccc1C(=O)N(C)Cc1ccccc1,0,0,98.2,0,0
COC(=O)[C@]1(C)N[C@H](CN(C)S(=O)(=O)c2ccc(OC(F)(F)F)cc2)[C@@H]2C(=O)N(Cc3ccccc3)C(=O)[C@@H]21,0,0,82,0,0
C[C@H](CO)N1C[C@H](C)[C@@H](CN(C)C)Oc2cc(C#Cc3ccccc3F)ccc2S1(=O)=O,-,-,0,-,-
